Sampled rows, rich in hits. Any-hit rate of the full collection: about 3.1%.
RAD54 branch – inhibitors of human RAD54 branch migration, primary screen, biochemical, fluorescence, single point | DNA repair and recombination protein RAD54-like (Homo sapiens), Q92698 | RAD54 Holliday junction branch migration, FAM/BHQ fluorescence | inhibition, % at 10.4 µM | 360,000 compounds, 0.14% hits;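 active = mean normalized replicate activity at least 40 and at least half of replicates scoring 40 or more; inconclusive = only one of the two criteria met; inactive = mean below 40 and under half of replicates reaching 40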;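 note: 0% = median of neutral control wells and 100% = median of positive control wells; inhibitors cause a drop in the FAM fluorescence signal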
DENV2 CPE rescue – inhibitors of DENV2 cytopathic effect, primary screen, cell-based, plate reader, single concentration. DENV2-infected cells, cytopathic effect rescue. CPE inhibition, % at 9.99 µM. 350,000 compounds, 1.7% hits. AID 651640, 2012; in the data active = CPE inhibition above about 20%, passing the limit was not always enough; inconclusive = no clear call, values can overlap the other calls; tested in BHK-21 cells;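 note: 0% = median of neutral control wells and 100% = median of positive control wells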
RAD52 anneal inh – RAD52 DNA annealing inhibitors, primary screen, biochemical, FRET, single point, set 2; recombinant RAD52 DNA annealing, FRET fluorescence; 360,000 compounds, 0.46% hits; inhibition, % at 18.7 µM;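 active = every replicate showing at least 50% inhibition; inconclusive = mean inhibition at least 50% but not in every replicate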
MLL AF4-AF9 inh – inhibitors of AF4 peptide binding to AF9, primary screen, biochemical, AlphaScreen, biotin-AF4 peptide, FLAG-AF9, single point. Protein AF-9 (Homo sapiens), P42568. inhibition, % at 10 µM. 350,000 compounds, 0.47% hits. AID 651704, 2012;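 active = every replicate reaching a set inhibition limit, whatever the replicate mean, cut at about 25% in these data; inconclusive = mean inhibition reaches that limit but some replicates miss it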;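 note: 0% = plate neutral control median and 100% = total signal loss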
Target sequence (P42568 whole entry, looked up): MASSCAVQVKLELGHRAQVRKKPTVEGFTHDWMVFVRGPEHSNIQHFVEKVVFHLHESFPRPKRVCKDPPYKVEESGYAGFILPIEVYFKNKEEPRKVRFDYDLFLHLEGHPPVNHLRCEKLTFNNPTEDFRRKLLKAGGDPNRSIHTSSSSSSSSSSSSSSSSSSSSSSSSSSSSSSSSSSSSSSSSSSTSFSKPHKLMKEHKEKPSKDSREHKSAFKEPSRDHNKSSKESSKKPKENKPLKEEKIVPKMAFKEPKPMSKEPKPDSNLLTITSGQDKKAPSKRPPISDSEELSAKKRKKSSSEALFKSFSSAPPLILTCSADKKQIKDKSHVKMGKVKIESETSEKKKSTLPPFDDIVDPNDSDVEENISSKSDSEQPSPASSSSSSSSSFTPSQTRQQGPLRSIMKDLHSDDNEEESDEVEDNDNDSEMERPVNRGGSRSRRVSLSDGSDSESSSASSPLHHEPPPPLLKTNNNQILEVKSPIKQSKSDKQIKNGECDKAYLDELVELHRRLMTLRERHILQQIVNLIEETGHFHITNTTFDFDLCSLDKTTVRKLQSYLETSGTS
INS-1E GSIS act – GLuc luminescence reporter in INS-1E cells, primary screen for activators of glucose-dependent secretion of insulin. activation, % at 16.6 µM. INS-1E GLuc reporter insulin secretion, 2-3 h. AID 743287, 2014. 370,000 compounds, 0.61% hits;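 active = lowest replicate activation of at least 40%, so every replicate reaches that level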;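 note: 0% = median of neutral control wells and 100% = median of IBMX positive control wells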
dFosB act-1 – activators of delta FosB homodimer, primary screen, biochemical, fluorescence polarization, TAMRA-CDK5 oligo, single point | Protein FosB (Mus musculus), P13346 | purified delta FosB; percent of positive-control signal above neutral wells | activation, % at 25 µM | 340,000 compounds, 0.99% hits | AID 493131, 2011;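 active = mean activation above about 17%, with every replicate also reaching it, limit read from the data, passing the limit was not always enough; inconclusive = only one of the two conditions met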
dFosB act-2 – activators of mouse delta FosB DNA binding, confirmation, biochemical, fluorescence polarization, TAMRA-CDK5 oligo, cherry-picked samples; activation, % at 24.9 µM; 2,400 tested, under 10 active; shares compounds with dFosB act-1; purified delta FosB; normalised: neutral wells 0, positive control 100;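 active = highest replicate activation at or above 34% and every replicate reaching that threshold; inconclusive = meets only one of the two criteria; inactive = meets neither criterion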;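 note: higher polarization means more probe DNA bound by delta FosB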
* = called active by the depositor; ? = inconclusive; / = no result given.

SMILES | RAD54 branch | DENV2 CPE rescue | RAD52 anneal inh | MLL AF4-AF9 inh | INS-1E GSIS act | dFosB act-1 | dFosB act-2
COc1ccccc1S(=O)(=O)N1CC[C@H]2[C@H](CO)Nc3ccc(-c4ccc(F)cc4)cc3[C@H]21 | 0.1 | -23.7 | -20.2 | 4.0 | 5.1 | / | /
C[C@@H]1CN([C@@H](C)CO)C(=O)c2cc(NC(=O)Nc3ccccc3)ccc2O[C@@H](C)CCCCO[C@@H]1CN(C)Cc1ccc2c(c1)OCO2 | -3.2 | 15.4 | 44.3 | 1.0 | -22.3 | / | /
[O-]/[N+](=C\c1ccccc1)c1ccccc1 | 15.7 | -3.4 | 10.8 | 0.6 | 0.6 | 6.7 | /
Cc1noc(C)c1NC(=O)N(C)C[C@H]1Oc2ccc(NC(=O)Cc3ccccc3)cc2CC(=O)N([C@H](C)CO)C[C@H]1C | -4.7 | -8.8 | -4.8 | -0.6 | 9.5 | / | /
Cc1ccc(CCNC(=O)c2cc(-c3ccncc3)nc3ccc(S(=O)(=O)N4CCOCC4)cc23)cc1 | 3.8 | -4.8 | -22.1 | -0.1 | 11.5 | 29.6* | 2.3
CC(=O)c1c(C)[nH]c(C(=O)OCC(=O)N2CCc3ccccc32)c1C | 4.6 | / | / | / | / | 28.8* | 7.9
CC(OC(=O)c1ccc(NS(=O)(=O)c2ccc3[nH]c(=O)[nH]c3c2)cc1)C(=O)Nc1ccc(Cl)cc1 (stereo not drawn) | / | -1.5 | -21.6 | 0.5 | -12.5 | 21.9* | 7.2
O=C(Nc1nc2ccccc2[nH]1)c1ccc([N+](=O)[O-])cc1 | / | / | -15.0 | -0.3 | 6.3 | 3.8 | /
CCCOC(=O)c1cccc(NC(=O)COc2ccc([N+](=O)[O-])cc2)c1 | / | 2.5 | -22.4 | 2.1 | / | 19.0* | 2.8
COc1ccc([N+](=O)[O-])cc1Nc1ncnc2ccccc12 | 0.4 | -0.4 | -6.2 | -2.4 | -5.8 | 37.6* | 1.8
COc1cc(-c2cc(C(=O)Nc3cc(S(=O)(=O)N4CCOCC4)ccc3O)c3ccccc3n2)cc(OC)c1OC | -6.8 | -2.4 | -7.1 | 5.6 | / | 2.8 | /
C[C@@H]1CN([C@@H](C)CO)C(=O)c2cccc(NS(=O)(=O)c3cn(C)cn3)c2O[C@H]1CN(C)Cc1ccccc1 | 1.5 | 4.7 | -19.4 | -1.1 | 8.5 | / | /
COc1ccc2[nH]c3c(=O)n(/N=C/c4ccc(OC)c(CN5CCCC5)c4)c(C)nc3c2c1 | 19.8 | 4.8 | 27.7 | -19.0 | 1.6 | -5.1 | /
CCOC(=O)[C@@H]1[C@H]2COc3cc(OC)ccc3[C@@H]2N2C(=O)N(c3cccc(C)c3)C(=O)[C@]12C | 7.4 | -15.0 | -14.4 | / | -27.0 | -0.1 | /
CCCCn1c(N)c(N(CC(C)C)C(=O)c2cccc(S(=O)(=O)N3CCCCCC3)c2)c(=O)[nH]c1=O | 1.9 | -4.2 | -11.4 | -1.4 | -17.6 | 38.6* | -4.7
Cn1c(=NC(=O)c2ccc(S(=O)(=O)N3CCCc4ccccc43)cc2)sc2cc(S(C)(=O)=O)ccc21 | 0.9 | / | / | / | -9.2 | 0.9 | /
COc1ccc(-c2cc(C(=O)Nc3ccc(C(N)=O)cc3)c3ccccc3n2)cc1 | -2.6 | 4.6 | -11.5 | -1.7 | 17.1 | 37.2* | 7.8
C[C@H]1CN([C@@H](C)CO)C(=O)c2cccc(NS(=O)(=O)c3ccccc3)c2O[C@H]1CN(C)Cc1ccc(C(=O)O)cc1 | -3.5 | -1.0 | -14.9 | -0.6 | 2.2 | / | /
COc1ccc(-n2nc(C(=O)NCC(=O)Nc3cccc(Cl)c3)c3ccccc3c2=O)cc1OC | 7.2 | -1.6 | -1.2 | -1.4 | -14.9 | 99.7* | 7.4
COc1ccc(NC(=O)Nc2ccc3c(c2)C(=O)N([C@@H](C)CO)C[C@@H](C)[C@H](CN(C)C(=O)Nc2ccccc2)O3)cc1 | -2.3 | 2.7 | -5.9 | 0.0 | 10.6 | / | /
Cc1ccc(C)c2c1[nH]c1ccc([N+](=O)[O-])cc12 | 17.5 | / | / | / | / | 20.5* | 0.2
Cc1cccc(NS(=O)(=O)c2ccc3c(c2)Cc2cc(S(=O)(=O)Nc4cccc(C)c4C)ccc2-3)c1C | -0.8 | -4.0 | -47.3 | 13.7 | 12.2 | 24.3* | 1.0
CCOc1ccc(NC(=O)CNC(=O)c2nn(-c3ccc(OC)c(OC)c3)c(=O)c3ccccc23)cc1 | -12.8 | 14.3 | -16.9 | -6.2 | 3.3 | 75.8* | 1.2
O=C(OCC(=O)N1CCc2ccccc21)c1n[nH]c(=O)c2ccccc12 | 2.7 | 4.2 | -3.5 | -1.8 | 49.4 | 37.8* | -1.2
COc1ccc2c(c1)[nH]c1c(=O)n(/N=C/c3ccc(OC)c(CN4CCCC4)c3)cnc12 | 30.2 | 14.8 | -3.9 | 2.5 | 6.9 | 66.1* | ?
SMILES | RAD54 branch | DENV2 CPE rescue | RAD52 anneal inh | MLL AF4-AF9 inh | INS-1E GSIS act | dFosB act-1 | dFosB act-2
COC(=O)C[C@@H]1CC[C@H]2[C@H](COc3ccc(NC(=O)c4ccc(F)cc4)cc3C(=O)N2C)O1 | 0.7 | 4.6 | 3.1 | -2.3 | -3.2 | / | /
COc1ccc(C(=O)NCC(=O)OCCCOC(=O)CNC(=O)c2ccc(OC)c(OC)c2)cc1OC | 3.1 | -3.4 | 1.4 | -2.1 | -3.3 | 2.0 | /
COc1ccc(S(=O)(=O)N(C)C[C@H]2Oc3ccc(NC(=O)Nc4c(C)noc4C)cc3CC(=O)N([C@H](C)CO)C[C@@H]2C)cc1 | 2.3 | 1.3 | -2.5 | -2.1 | 11.0 | / | /
COc1cc(C(=O)Nc2ccc3c(c2)C(=O)c2ccccc2C3=O)cc(OC)c1OC | 4.5 | / | / | / | 24.4 | 5.3 | /
CO[C@H]1CN(C)C(=O)c2ccc(NC(=O)C3CCC3)cc2OC[C@H](C)N(CC2CCCCC2)C[C@H]1C | / | / | / | / | -20.4 | / | /
Cc1ccc(S(=O)(=O)N[C@@H]2CC[C@H](CC(=O)NCCN3CCCCC3)O[C@@H]2CO)cc1 | 7.5 | 4.2 | -14.2 | -1.4 | -5.0 | / | /
Cc1cccc(NC(=O)Cn2c(C)c(C#N)c3ccccc32)c1C | -1.1 | / | / | / | / | 31.7* | -0.2
COCCNC(=O)COc1ncnc2ccc(Br)cc12 | 2.6 | / | / | / | 35.5 | -3.3 | /
COc1ccc(-c2nc3ccccc3o2)cc1NC(=O)c1ccc(Br)o1 | 1.1 | / | / | / | / | 73.0* | -0.7
COc1cc2c(-c3ccc(O)cc3)nc3c(c(C)nn3-c3ccccc3)c2cc1OC | 5.4 | / | / | / | 13.5 | 27.3* | 3.9
C#CCn1c(=NC(=O)c2ccc(S(=O)(=O)N3CCCc4ccccc43)cc2)sc2cc(S(N)(=O)=O)ccc21 | / | -8.1 | -29.8 | 4.6 | / | 58.9* | 2.1
CNC[C@@H]1OCCCC[C@H](C)Oc2ccc(NS(=O)(=O)c3ccc(Cl)cc3)cc2C(=O)N([C@H](C)CO)C[C@@H]1C | 1.6 | -0.6 | -64.4 | -8.7 | 9.7 | / | /
Cc1cc(Br)ccc1SCC(=O)OC/C(O)=C(\C#N)c1nc2ccccc2[nH]1 | / | 5.1 | -41.1 | -3.0 | 6.4 | 51.7* | 4.5
Cc1cc(C)c(NC(=O)Nc2ccccc2C)c(Cl)c1 | / | -1.2 | -6.4 | 9.0 | 5.9 | 20.2* | 1.9
NC(=O)C1CCN(C(=O)c2ccc3c(=O)n(Cc4ccco4)c(SCC(=O)c4ccccc4)nc3c2)CC1 | -3.9 | 1.0 | -12.0 | 5.1 | 4.8 | 36.2* | 1.8
